D2 ag-1: Beta-Arrestin HTS for Positive Allosteric Modulators of the Human D2 Dopamine Receptor: Agonists; 0.084% of 360,000 active; AID 624465, 2012; activation, % (test concentration not listed); DiscoveRx PathHunter D2 beta-arrestin, luminescence, 90 min; 100% = 57 uM dopamine signal; D(2) dopamine receptor (Homo sapiens), P14416; in the data active = activation above about 40%; inconclusive = between about 15% and that limit
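Agonist mode: compounds alone added to overnight-plated D2 PathHunter cells for 90 min at 37 C, with 57 uM final dopamine (EC100) defining full response. Beta-arrestin recruitment detected by chemiluminescent reagent, read after 1 h at ambient temperature.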
D2 antagonist: HTS Assay for Allosteric Antagonists of the Human D2 Dopamine Receptor: Primary Screen for Antagonists. AID 485344, 2010. D(2) dopamine receptor (Homo sapiens), P14416. inhibition, % at 10 µM. 2% of 340,000 active. HEK293 TREx D2 cells, calcium flux, dopamine EC80; in the data active = inhibition above about 30%; inactive = below that, where a call was filed; note: 0% is about no effect
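In this primary screen, negative modulation is detected by tracking calcium flux after an EC80 dopamine challenge in inducible HEK293 T-REx D2 cells preexposed to test compound for 180 s.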
D2 ag-2: HTS Assay for Allosteric Agonists of the Human D2 Dopamine Receptor: Primary Screen for Agonists | D(2) dopamine receptor (Homo sapiens), P14416 | HEK293 T-REx D2 cells, calcium flux agonist mode | activation, % at 2 µM | 0.53% of 340,000 active | AID 485358, 2010;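 active = activation over 3 SD above normal in the single-dose calcium agonist read, cut at about 30% in these data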; note: 0% is about no effect
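Tetracycline-induced HEK293 Trex cells with D2 receptor force-coupled to calcium signaling, plated overnight at 30 C and loaded with no-wash calcium dye. Calcium flux read kinetically for 180 s after compound addition; responses flag agonists.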
D2 PAM-1: HTS Assay for Positive Allosteric Modulators of the Human D2 Dopamine Receptor: Primary Screen for Potentiators. 0.34% of 340,000 active. HEK293 T-REx D2, calcium flux, EC20 dopamine potentiation. D(2) dopamine receptor (Homo sapiens), P14416. potentiation, % at 10 µM;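 active = potentiation over 3 SD above the plate norm, cut at about 30% in these data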; note: 0% is about no effect
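Potentiation of an EC20 dopamine calcium response measured kinetically over 180 s, after a preceding 180 s compound-only read flagging agonists. Cells: inducible Hek293 Trex D2 line, 4000/well, cultured overnight at 30 C before dye loading.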
D2 PAM-2: Beta-Arrestin HTS for Positive Allosteric Modulators of the Human D2 Dopamine Receptor: Potentiators; DiscoveRx D2 beta-arrestin cells, luminescence, 90 min; 100% = 57 uM dopamine signal; potentiation, % (no concentration beside the values); 0.23% of 360,000 active; in the data active = potentiation above about 50%; inconclusive = mostly about 30% to 49%
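D2 cells co-treated with compound plus 50 nM dopamine (EC20) for 90 min at 37 deg C to detect potentiation. Beta-arrestin recruitment was read as enzyme-fragment luminescence after 1 h at ambient temperature. Full response was set by 57 uM dopamine.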
D3 ag: qHTS of D3 Dopamine Receptor Agonist: D3 Dopamine Receptor B-arrestin Agonist Confirmatory Assay | shares compounds with D2 ag-2 | DiscoveRx D3 beta-arrestin cells, luminescence, 90 min | Potency, µM (doses to about 76.9 µM), without a hit: top-dose activation, most hits filed as activators | 4% of 2,300 active;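 note: potency is the fitted concentration of half-maximal effect; 100% = dopamine control response; nearly all actives have a fitted effect of over 70% in size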
Target sequence (P35462 whole entry, looked up): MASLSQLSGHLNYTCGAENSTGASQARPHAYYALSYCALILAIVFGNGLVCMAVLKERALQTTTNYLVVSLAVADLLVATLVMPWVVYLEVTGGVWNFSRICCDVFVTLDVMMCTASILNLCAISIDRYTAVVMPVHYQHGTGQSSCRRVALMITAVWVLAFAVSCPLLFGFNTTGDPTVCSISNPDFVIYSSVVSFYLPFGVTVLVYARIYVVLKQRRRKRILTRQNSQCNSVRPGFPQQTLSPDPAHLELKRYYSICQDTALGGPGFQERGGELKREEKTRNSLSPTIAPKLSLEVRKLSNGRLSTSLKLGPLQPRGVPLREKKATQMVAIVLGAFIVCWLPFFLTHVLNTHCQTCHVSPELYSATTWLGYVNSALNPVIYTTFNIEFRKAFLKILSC
D2 ag-3: qHTS of D3 Dopamine Receptor Agonist: D2 Dopamine Receptor B-arrestin Agonist Counterscreen; shares compounds with D2 ag-2; DiscoveRx PathHunter D2 beta-arrestin, luminescence, 90 min; response scale: percent relative to full dopamine signal; Potency, µM (doses to about 76.9 µM), without a hit: at the top dose activation, usual class: activators; 5.9% of 2,300 active; AID 720507, 2013; note: potency is the fitted concentration of half-maximal effect; % of control where 0% means no effect; nearly all actives have a fitted effect of over 70% in size
Starred values were filed as active, the others as inactive. Shown are actives, neighbours in structure and some others; about 2.4% of the full set was active somewhere. Unless noted, calls come from the whole dose curve; as a rule, active = well fitted activation curve with a large enough effect; inconclusive = small, poorly fitted or top-dose-only effect; inactive = flat fitted curve, though single readings scatter.

Results for CCOc1ccc(NC(=S)NC(=O)c2c(Br)cnn2C)c([N+](=O)[O-])c1 ?
D2 ag-1: -5; D2 antagonist: 5; D2 ag-2: 48*; D2 PAM-1: -16; D2 PAM-2: -5; D3 ag: -5%; D2 ag-3: 1%

Results for COc1ccc(C2CC(=O)C=C(O)C2)cc1 (configuration not stated) ?
D2 ag-1: -1; D2 antagonist: -9; D2 ag-2: 53*; D2 PAM-1: -16; D2 PAM-2: -14; D3 ag: -4%; D2 ag-3: -3%

Results for O=C(NCCN1CCN(c2ccccc2)CC1)C1CCN(S(=O)(=O)c2cccs2)CC1 ?
D2 ag-1: inconclusive; D2 PAM-2: -6; D3 ag: inconclusive; D2 ag-3: inconclusive

How did Cc1cccc(OCc2nc(CC(=O)Nc3ccc(Cl)cc3)cs2)c1 do in these assays?
D2 ag-2: -1; D2 PAM-1: 0

What do the screens show for `COC(=O)Nc1nnc(Cc2ccccc2)s1`?
D2 ag-1: -1; D2 antagonist: -9; D2 ag-2: -1; D2 PAM-1: 7; D2 PAM-2: -7

Results for Cc1ccc(OCC(O)CN2CCN(c3ccccn3)CC2)c(C)c1 (configuration not stated) ?
D2 ag-1: inconclusive; D2 antagonist: 64*; D2 ag-2: 71*; D2 PAM-1: -27; D2 PAM-2: 21; D3 ag: inconclusive; D2 ag-3: inconclusive

How did Cc1ccc(/C([O-])=C(/C(=S)NCc2ccccc2)[n+]2ccccc2)cc1[N+](=O)[O-] do in these assays?
D2 ag-1: -4; D2 antagonist: 8; D2 ag-2: 31*; D2 PAM-1: -18; D2 PAM-2: -4; D3 ag: -15%; D2 ag-3: -7%

How did O=C(Nc1ccccc1Cl)c1cc[n+](Cc2ccc([N+](=O)[O-])cc2)cc1 do in these assays?
D2 ag-1: -2; D2 antagonist: -9; D2 ag-2: 0; D2 PAM-1: 5; D2 PAM-2: -12

What do the screens show for `CCc1nnc2n1N(C(C)=O)C(c1ccc(C(C)(C)C)cc1)=C(C(C)=O)S2`?
D2 ag-2: 0; D2 PAM-1: 17

What do the screens show for `O=C(c1ccc(Cl)c(S(=O)(=O)N2CCCCC2)c1)N1CCCC(C(F)(F)F)C1` (configuration not stated)?
D2 ag-1: 3; D2 antagonist: 22; D2 ag-2: 0; D2 PAM-1: -6; D2 PAM-2: -1; D3 ag: 0%; D2 ag-3: 0%

What do the screens show for `COc1cc(CN2CCC(C(=O)N3CCN(c4ccccc4F)CC3)CC2)ccc1O`?
D2 ag-1: 8; D2 antagonist: 39*; D2 ag-2: 39*; D2 PAM-1: -21; D2 PAM-2: 1; D3 ag: inconclusive; D2 ag-3: 22%

How did COc1ccc(C(=O)Nc2ccc([N+](=O)[O-])cn2)cc1OC do in these assays?
D2 ag-1: 0; D2 antagonist: 17; D2 ag-2: 0; D2 PAM-1: -20; D2 PAM-2: -27

What do the screens show for `C[C@@H]1CN([C@H](C)CO)S(=O)(=O)c2ccc(C#Cc3ccccc3)cc2O[C@H]1CN(C)C(=O)Nc1ccc2c(c1)OCO2`?
D2 ag-1: 2; D2 PAM-2: 0

Screening data deposited in PubChem BioAssay by National Center for Advancing Translational Sciences (NCATS).
